# Experimental data as given in PubChem BioAssay AID720706 (Broad Institute, 2013).
# “And” between values parts separate entries of the source, which are not always exact repeats. Equal values may be shown once. The campaign covered roughly 350,000 compounds. About 5,500 (1.6%) were called active.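 How the source made its calls: active means significant combined selectivity score with lowered wild-type GFP, culture density cut under 30%, mutant RFP and density less affected; inactive means any of these conditions unmet.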 The sample as a whole holds a higher share of actives than the screen did.
# Test: GFP drop in mixed WT/humanized-ribosome E. coli culture – GFP/RFP fluorescence, OD600, single point, bacterial rRNA inhibitor project, primary screen (AID 720706)
# Conditions: E. coli WT GFP vs humanized-ribosome RFP mutants, 24 h; GFP signal change (wild-type ribosome): stronger effect = lower value, DMSO median 0, no signal -100; OD600 change: measured here: OD600 growth, DMSO median 0, no signal -100; RFP signal change: measured here: RFP humanized mutant strains, DMSO median 0, no signal -100, concentration not given here
SMILES,GFP signal change (wild-type ribosome),OD600 change,RFP signal change
CCOC(=O)C1(CCOc2ccccc2)CCN(Cc2cc(OC)cc(OC)c2)CC1,-33.8% (active),-25.8%,-6.01%
O=C(Cc1ccccc1)N1N=C(c2ccncc2)CC1(O)C(F)(F)F (stereo not given),7.85% (inactive),-1.11%,2.05%
COc1ccc(NC(=O)N(C)C[C@H]2Oc3ccc(NC(=O)Nc4ccc5c(c4)OCO5)cc3C(=O)N([C@H](C)CO)C[C@H]2C)cc1,0.515% (inactive),4.81%,0.195%
COc1cccc(NS(=O)(=O)c2ccc(-c3coc(C)n3)cc2)c1,-28.4% (active),-10.5%,9.54%
C[C@H](CO)N1C[C@H](C)[C@H](CN(C)S(=O)(=O)c2cccs2)Oc2c(NS(=O)(=O)c3ccc(Cl)cc3)cccc2C1=O,-5.17% (inactive),-6.49%,3.43%
COc1cccc(S(=O)(=O)N2C[C@H](O)COC[C@H]3O[C@@H](CC(=O)N4CCN(c5ccccc5)CC4)CC[C@@H]32)c1,-6.4% (inactive),-3.12%,2.98%
CO[C@@H]1CN(C)C(=O)c2cc(NC(=O)Nc3ccc4c(c3)OCO4)ccc2OC[C@@H](C)NC[C@@H]1C,4.25% (inactive),10.8%,-0.511%
Cn1cc(CCC(=O)NCc2ccc3c(c2)OCO3)c2ccccc21,-21.5% (active),-10.6%,2.95%
CCCc1c(C(=O)O)cnn1-c1ccc(Cl)cc1,-6.54% (inactive),-3.54%,0.509%
CN1CCN(CCNC(=O)Nc2ccc([N+](=O)[O-])cc2)CC1,3.04% (inactive),-6.09%,-2.6%
O=C(N[C@H]1CC[C@@H](CCNS(=O)(=O)Cc2ccccc2)O[C@H]1CO)c1ccccc1F,1.77% (inactive),2.62%,1.25%
C[C@@H]1CN([C@H](C)CO)C(=O)c2cc(NC(=O)C3CCCCC3)ccc2O[C@@H]1CN(C)CC1CCCCC1,0.0895% (inactive),5.96%,0.317%
C[C@@H]1CN([C@H](C)CO)C(=O)Cc2cc(NC(=O)C3CCCCC3)ccc2O[C@@H]1CN(C)Cc1ccc(C(F)(F)F)cc1,-2.69% (inactive),1.55%,2.15%
Cn1c(=O)n(C)c2cc(NS(=O)(=O)c3ccc(F)cc3)ccc21,0.225% (inactive),0.76%,-4.92%
COc1cccc(CNC(=O)[C@H]2CCCN2C(=O)[C@H]2CCCN2C(=O)c2ccc(F)cc2)c1,2.11% (inactive),11.4%,-3.48%
CCCOc1ccc(NC(=O)CC2C(=O)N(C)C(=S)N2Cc2ccc3c(c2)OCO3)cc1 (stereo not given),-21.2% (active),-17.1%,1.22%
Cc1ccc(NNC(=O)c2c(F)cccc2Cl)cc1Cl,-32.7% (active),-2.5%,-1.17%
CC(NC(=O)Nc1ccc2c(c1)OCO2)c1ccncc1 (stereo not given),13.1% (inactive),4.68%,1.46%
COc1ccc(N(CC(=O)N2CCCCCC2)S(=O)(=O)c2ccccc2)cc1,-1.75% (inactive),-4.39%,-2.53%
CCCNC(=O)C[C@@H]1CC[C@H]2[C@@H](COc3ccc(NC(=O)C4CCCC4)cc3C(=O)N2C)O1,2.97% (inactive),3.62%,0.145%

SMILES,GFP signal change (wild-type ribosome),OD600 change,RFP signal change
C[C@H](CO)N1C[C@H](C)[C@@H](CN(C)C(=O)C2CC2)Oc2cc(C#CC(C)(C)O)ccc2S1(=O)=O,1.02% (inactive),10.5%,-2.74%
COc1cccc(NC(=O)N2[C@@H]3CNC[C@H]2C3c2ccc(-c3ccncc3)cc2)c1 (stereo not given in full),5.32% (inactive) and -0.155% (inactive),9.53% and -0.49%,1.61% and -4.31%
Cc1noc(C)c1S(=O)(=O)N(C)C[C@@H]1OCCCC[C@H](C)Oc2ccc(NC(=O)CCC(F)(F)F)cc2C(=O)N([C@H](C)CO)C[C@H]1C,-0.425% (inactive),1.3%,2.1%
COc1ccccc1-c1ccc([C@@H]2C[C@H]3[C@H](CON3C)CN2S(=O)(=O)c2cc(Cl)cc(Cl)c2)cc1,6.53% (inactive),14.8%,-4.58%
Cc1ccnc(NC(=O)CNC(=O)c2ccccc2)c1,0.565% (inactive),1.47%,0.604%
C[C@@H]1CN([C@@H](C)CO)C(=O)c2cc(N(C)C)ccc2O[C@@H](C)CCCCO[C@@H]1CN(C)C(=O)CCC(F)(F)F,-1.52% (inactive),-0.235%,1.42%
CCn1ccnc1CN(C)C(=O)c1cc(COc2ccc(Cl)cc2OC)on1,2.1% (inactive),0.213%,-1.68%
C[C@@H]1CCCCO[C@@H](CN(C)S(=O)(=O)c2cccs2)[C@H](C)CN([C@H](C)CO)C(=O)c2cc(NC(=O)CCCN(C)C)ccc2O1,0.863% (inactive),4.81%,-0.962%
C[C@H]1CN([C@@H](C)CO)C(=O)c2cc(C3=CCCC3)cnc2O[C@H]1CN(C)C(=O)Nc1ccc(F)cc1,-0.884% (inactive),7.11%,-0.613%
Cc1ccc(C(=O)N2CCCc3ccccc32)c(Cl)c1,-20.5% (inactive),-35.7%,-12.1%
O=C(NCCS(=O)(=O)N1CCN(c2ccccc2)CC1)c1cc(=O)c2ccccc2o1,1.78% (inactive),2.38%,-0.491%
O=C(NC1CCCC1)[C@@H]1[C@@H](CO)[C@@H]2Cn3c(ccc(-c4ccc(F)cc4)c3=O)[C@H]1N2Cc1cocn1,-0.879% (inactive),4.54%,-1.31%
CC(C)NC(=O)Nc1ccc2c(c1)C(=O)N([C@@H](C)CO)C[C@H](C)[C@@H](CN(C)Cc1ccc(C(=O)O)cc1)OCCCC[C@H](C)O2,-0.801% (inactive),3.15%,-0.195%
Cc1cccc(CS(=O)(=O)c2ncc(Cl)c(C(=O)Nc3ccc(F)cc3)n2)c1,6.16% (inactive),2.7%,-4.49%
CC(=O)Nc1ccc(CNc2nc(NCCN(C)C)nc3cc(-c4ccccc4)sc23)cc1,-20.5% (active),-5.3%,1.68%
C[C@H]1CN([C@@H](C)CO)C(=O)CCCn2nncc2CO[C@@H]1CN(C)C(=O)Nc1ccc(N2CCN(C)CC2)cc1,22.4% (inactive) and -1.77% (inactive),13.6% and 7.97%,3.72% and -0.742%
C=CCC1(C#N)C(=S)NC(C)=C(C(=O)OCC)C1c1ccccc1 (stereo not given),-26.3% (active),-19.2%,-3.7%
COc1ccc2c3c([nH]c2c1)[C@H](CO)N(CC1CC1)CC31CN(C(=O)Nc2cccc(F)c2)C1,-4% (inactive),-2.33%,0.442%
O=C(O)c1ccc(-n2nc(-c3ccccc3)c3ccccc3c2=O)cc1,2.07% (inactive),-9.56%,-1.61%
C[C@@H](Nc1nc(-c2ccccc2)nc2c1oc1ccccc12)C(=O)O,-25.4% (active),-3.54%,7.03%
